A number with no mark means an inactive call. Inconclusive results are not listed. Active and inactive are the calls of the source. Calls follow the shape of the dose curve; as a rule, active = well fitted curve in the direction sought with a large enough effect in the repeat runs; inconclusive = weak or mixed curves; inactive = no such curve, though single readings can be large; an effect the other way counts as inactive or inconclusive.

Assay [1] can be described thus: Caspase-3/7 induction in HepG2 cells by small molecules, qHTS assay (AID 1346978). Also: nearly all actives have a fitted effect of over 15% in size. Summed up:
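Wild-type HepG2 cells (2,000/well) were settled 5 h at 37 C, 5% CO2, then exposed to compounds in DMSO for 17 h. Caspase-3/7 activity was read by luminescence 30 min after adding Caspase-Glo 3/7 reagent at room temperature.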
For orientation: qHTS replaces the single test concentration by a dilution series.

Assay [2] is described as follows: Caspase-3/7 induction in CHO-K1 cells by small molecules, qHTS cell viability counter screen (AID 1346979). Also: nearly all actives have a fitted effect of over 35% in size. Also: potency is read from the fitted curve at half-maximal effect. Summed up:
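CellTiter-Fluor viability check, qHTS format: wild-type CHO-K1, 16hr compound treatment, 1hr reagent incubation, fluorescence read.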

Assay [3] can be described thus: Caspase-3/7 induction in CHO-K1 cells by small molecules, qHTS assay (AID 1346980). Also: nearly all actives have a fitted effect of over 15% in size. Summed up: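 Wild-type cells were seeded at 1,500 per well and settled 5 hr at 37 C, 5% CO2, then exposed to DMSO-dissolved compounds for 17 hr. Caspase-Glo 3/7 reagent was added, and luminescence was read after 30min at room temperature.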
A short description of assay [4]: Caspase-3/7 induction in HepG2 cells by small molecules, qHTS cell viability counter screen (AID 1346981). Also: series mostly up to about 92 µM; nearly all actives have a fitted effect of over 30% in size. The essentials: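 The parent HepG2 line is plated at 2,000 cells per well and rested 5 hr before compound pinning from DMSO stocks. Following a 16-hr treatment at 37 C, a fluorogenic live-cell substrate (CellTiter-Fluor) reports viability after 1 hr.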
For assay [5], the target named is Nuclear receptor subfamily 1 group I member 2 (Homo sapiens) (UniProt O75469). In words: Human pregnane X receptor (PXR) small molecule agonists, qHTS assay (AID 1346982). Also: nearly all actives have a fitted effect of over 35% in size. Also: potency is read from the fitted curve at half-maximal effect. Summed up: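 After plating in 5% charcoal-stripped FBS and a 5 hr rest, PXR-Luc HepG2 cells received compounds in DMSO. Following 24 hr at 37 C, ONE-Glo was added and light output read.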
Assay [6] concerns the target Cytochrome P450 2D6 (Homo sapiens) (UniProt P10635). In words: Cytochrome P450 Family 2 Subfamily D Member 6 (CYP2D6) small molecule antagonists: luciferase reporter qHTS assay (AID 1671196). Also: nearly all actives have a fitted effect of over 50% in size. Also: potency is read from the fitted curve at half-maximal effect. The essentials: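 Quantitative HTS of Tox21 chemicals against CYP2D6 using a luminescent proluciferin substrate. After NADPH addition, 1 h room-temperature reaction; luminescence recorded 20 min post detection reagent.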

In assay [7] the target is Cytochrome P450 2C9 (Homo sapiens) (UniProt P11712). In words: Cytochrome P450 Family 2 Subfamily C Member 9 (CYP2C9) small molecule antagonists: luciferase reporter qHTS assay (AID 1671198). Also: nearly all actives have a fitted effect of over 50% in size. Also: potency is read from the fitted curve at half-maximal effect. The essentials:
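CYP2C9 activity was measured with a P450-Glo proluciferin substrate. Enzyme–substrate mix was held with compound for 10 min at room temperature, then NADPH regeneration solution was added for 1 h at 37C. Luciferin product was read as luminescence.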

The target of assay [8] is Cytochrome P450 1A2 (Homo sapiens) (UniProt P05177). In words: Cytochrome P450 Family 1 Subfamily A Member 2 (CYP1A2) small molecule antagonists: luciferase reporter qHTS assay (AID 1671199). Also: nearly all actives have a fitted effect of over 50% in size. Also: potency is read from the fitted curve at half-maximal effect. The essentials:
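Quantitative high-throughput format using the P450-Glo CYP1A2 system. Reaction initiated by NADPH regeneration solution, 1 h at room temperature, then stopped with detection reagent; luminescence measured 20 min later.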
In general terms: Reporter assays use an easily measured gene product as a stand-in for the process of interest.

Assay [9] deals with Voltage-gated inwardly rectifying potassium channel KCNH2 (Homo sapiens) (UniProt Q12809). In words: Human Ether-a-go-go-Related Gene (hERG) channel small molecule antagonists: fluorescence cell-based qHTS assay (AID 1671200).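 Also: hERG-expressing U2OS cells given a thallium stimulus after FluxOR II dye loading; series mostly up to about 77 µM; nearly all actives have a fitted effect of over 50% in size.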 The essentials:
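Kinetic two-minute fluorescence traces, sampled at 1 s, were collected following thallium stimulus of U2OS cells (1000 per well) that had been cultured overnight at 37 C and loaded with FluxOR II.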
In general terms: Block of hERG is tested as a sign of cardiac risk.

Assay [10] has as its target Cytochrome P450 3A4 (Homo sapiens) (UniProt P08684). The assay is described as follows: Cytochrome P450 Family 3 Subfamily A Member 4 (CYP3A4) small molecule antagonists: luciferase reporter qHTS assay (AID 1671201). Also: nearly all actives have a fitted effect of over 50% in size. Also: potency is read from the fitted curve at half-maximal effect. Summed up: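 Proluciferin-to-luciferin conversion by CYP3A4, NADPH-regenerated, 1 h RT; luminescence read as RLU. Ketoconazole as control.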
The nature of assay [11]: Human pregnane X receptor (PXR) small molecule agonists, qHTS cell viability counter screen (AID 1346977). Also: nearly all actives have a fitted effect of over 50% in size. Summed up: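 Tox21 qHTS format; PXR-Luc HepG2, 2,000/well, charcoal-stripped FBS 5%. Cpd exposure 24hr. Read: CellTiter-Fluor fluorescence, multiplexed with luciferase.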
The target of assay [12] is Cytochrome P450 2C19 (Homo sapiens) (UniProt P33261). The assay is described as follows: Cytochrome P450 Family 2 Subfamily C Member 19 (CYP2C19) small molecule antagonists: luciferase reporter qHTS assay (AID 1671197). Also: nearly all actives have a fitted effect of over 65% in size. Also: potency is read from the fitted curve at half-maximal effect. The essentials: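 Inhibition of CYP2C19 was scored from loss of luminescence in a P450-Glo proluciferin substrate assay, NADPH-started and run 1 h at 37C, with ketoconazole as positive control.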

For assay [13], the target named is Nuclear receptor subfamily 1 group I member 2 (Rattus norvegicus) (UniProt Q9R1A7). The assay is described as follows: Rat pregnane X receptor (rPXR) activation by small molecules, qHTS assay (AID 1346983). Also: nearly all actives have a fitted effect of over 20% in size. The conditions noted are these: rPXR luciferase reporter cells, One-Glo luminescence, 24 h; max activation: active compounds read high. The essentials:
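Cell-based rPXR luciferase reporter assay, 2,000 cells per well, rested 5hr at 37 C before compound addition in DMSO, then 24 hr at 37 C. One-Glo reagent was added and luminescence read after 30 min at room temperature.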

Assay [14] addresses Nuclear receptor subfamily 1 group I member 2 (Homo sapiens) (UniProt O75469). The assay is described as follows: CYP3A4 induction through human pregnane X receptor (PXR) by small molecules, qHTS assay (AID 1346984). Also: nearly all actives have a fitted effect of over 40% in size. The essentials:
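Human PXR activation is tracked via CYP3A4 promoter-luciferase in DPX-2 (HepG2) cells. Compounds treat cells for 24hr at 37C, and luminescence is read after One-Glo.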

The target is the same in assay [15]. In words: Human pregnane X receptor (PXR) activation by small molecules, qHTS assay (AID 1346985). Also: nearly all actives have a fitted effect of over 40% in size. Summed up: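 DPX-2 cells (HepG2 co-transfected with a PXR response element and a CYP3A4-promoter luciferase construct) were seeded at 2,000 per well, rested 5 hr at 37C, then exposed to DMSO-dissolved compounds for 24 hr. Activation was read as luciferase luminescence.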
% is scaled to controls: 0 for no effect and ±100 for the full control effect.

Chain of Nuclear receptor subfamily 1 group I member 2 (Rattus norvegicus) (Q9R1A7 whole entry, looked up): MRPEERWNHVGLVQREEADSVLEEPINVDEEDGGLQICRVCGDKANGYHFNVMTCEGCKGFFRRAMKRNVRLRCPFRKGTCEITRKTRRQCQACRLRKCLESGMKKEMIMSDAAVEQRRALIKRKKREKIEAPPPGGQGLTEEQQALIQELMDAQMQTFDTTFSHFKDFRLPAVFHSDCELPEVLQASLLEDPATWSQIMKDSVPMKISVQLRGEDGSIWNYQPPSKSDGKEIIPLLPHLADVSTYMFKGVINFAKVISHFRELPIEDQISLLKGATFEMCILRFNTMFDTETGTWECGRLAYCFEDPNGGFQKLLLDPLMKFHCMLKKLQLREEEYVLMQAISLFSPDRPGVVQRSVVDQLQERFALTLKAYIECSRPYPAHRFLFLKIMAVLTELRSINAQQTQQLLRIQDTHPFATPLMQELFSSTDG
Chain of Nuclear receptor subfamily 1 group I member 2 (Homo sapiens) (O75469 whole entry, looked up): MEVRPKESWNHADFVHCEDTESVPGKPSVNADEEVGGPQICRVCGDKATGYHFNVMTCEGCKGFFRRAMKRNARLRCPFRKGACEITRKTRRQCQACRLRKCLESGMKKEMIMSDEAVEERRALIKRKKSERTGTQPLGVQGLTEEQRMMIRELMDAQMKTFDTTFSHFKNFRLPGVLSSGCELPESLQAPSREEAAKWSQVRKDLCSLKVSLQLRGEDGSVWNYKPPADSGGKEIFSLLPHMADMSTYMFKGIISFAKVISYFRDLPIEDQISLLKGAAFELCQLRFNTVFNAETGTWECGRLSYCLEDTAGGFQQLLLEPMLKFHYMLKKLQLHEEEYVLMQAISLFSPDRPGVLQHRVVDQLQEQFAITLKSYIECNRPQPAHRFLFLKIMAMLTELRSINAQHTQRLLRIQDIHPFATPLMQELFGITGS
Chain of Cytochrome P450 2C9 (Homo sapiens) (P11712 whole entry, looked up): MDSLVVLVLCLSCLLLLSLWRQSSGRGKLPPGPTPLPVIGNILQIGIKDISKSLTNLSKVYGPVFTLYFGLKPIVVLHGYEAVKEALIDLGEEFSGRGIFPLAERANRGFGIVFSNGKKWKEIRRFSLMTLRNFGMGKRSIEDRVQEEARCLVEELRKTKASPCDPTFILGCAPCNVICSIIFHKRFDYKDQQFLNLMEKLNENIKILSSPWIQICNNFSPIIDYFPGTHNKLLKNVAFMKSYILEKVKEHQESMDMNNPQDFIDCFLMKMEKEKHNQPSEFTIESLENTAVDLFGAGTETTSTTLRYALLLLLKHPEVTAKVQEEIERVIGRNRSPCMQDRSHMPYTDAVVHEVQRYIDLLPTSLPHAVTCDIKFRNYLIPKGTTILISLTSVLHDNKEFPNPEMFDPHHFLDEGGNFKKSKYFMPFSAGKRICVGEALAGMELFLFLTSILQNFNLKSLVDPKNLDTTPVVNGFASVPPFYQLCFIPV
Chain of Cytochrome P450 1A2 (Homo sapiens) (P05177 whole entry, looked up): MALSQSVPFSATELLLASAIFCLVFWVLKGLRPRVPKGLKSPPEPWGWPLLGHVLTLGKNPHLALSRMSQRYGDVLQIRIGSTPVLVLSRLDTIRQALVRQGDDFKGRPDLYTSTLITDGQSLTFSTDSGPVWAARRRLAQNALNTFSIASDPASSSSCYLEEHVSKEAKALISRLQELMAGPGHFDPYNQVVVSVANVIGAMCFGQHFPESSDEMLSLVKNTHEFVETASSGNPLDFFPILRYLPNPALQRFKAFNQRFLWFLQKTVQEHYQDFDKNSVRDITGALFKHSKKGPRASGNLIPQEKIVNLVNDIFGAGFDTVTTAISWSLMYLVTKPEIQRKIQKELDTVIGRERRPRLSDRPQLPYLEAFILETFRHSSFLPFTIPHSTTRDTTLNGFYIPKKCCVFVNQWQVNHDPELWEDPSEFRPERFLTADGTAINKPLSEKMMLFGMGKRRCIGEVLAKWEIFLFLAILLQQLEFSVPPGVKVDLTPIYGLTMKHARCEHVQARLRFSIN
Chain of Cytochrome P450 2C19 (Homo sapiens) (P33261 whole entry, looked up): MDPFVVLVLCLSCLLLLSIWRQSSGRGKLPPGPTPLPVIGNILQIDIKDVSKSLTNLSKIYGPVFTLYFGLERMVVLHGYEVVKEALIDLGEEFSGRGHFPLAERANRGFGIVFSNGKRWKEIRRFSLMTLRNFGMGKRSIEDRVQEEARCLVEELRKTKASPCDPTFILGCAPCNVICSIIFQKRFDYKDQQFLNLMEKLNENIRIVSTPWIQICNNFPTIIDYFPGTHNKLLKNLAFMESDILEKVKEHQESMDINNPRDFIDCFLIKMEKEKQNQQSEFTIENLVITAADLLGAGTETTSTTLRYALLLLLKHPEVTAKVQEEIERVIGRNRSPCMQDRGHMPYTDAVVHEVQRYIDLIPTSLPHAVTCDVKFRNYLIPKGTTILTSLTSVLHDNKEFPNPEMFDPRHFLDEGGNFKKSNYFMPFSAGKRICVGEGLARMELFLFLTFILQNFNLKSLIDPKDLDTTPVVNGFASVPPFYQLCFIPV
Chain of Cytochrome P450 3A4 (Homo sapiens) (P08684 whole entry, looked up): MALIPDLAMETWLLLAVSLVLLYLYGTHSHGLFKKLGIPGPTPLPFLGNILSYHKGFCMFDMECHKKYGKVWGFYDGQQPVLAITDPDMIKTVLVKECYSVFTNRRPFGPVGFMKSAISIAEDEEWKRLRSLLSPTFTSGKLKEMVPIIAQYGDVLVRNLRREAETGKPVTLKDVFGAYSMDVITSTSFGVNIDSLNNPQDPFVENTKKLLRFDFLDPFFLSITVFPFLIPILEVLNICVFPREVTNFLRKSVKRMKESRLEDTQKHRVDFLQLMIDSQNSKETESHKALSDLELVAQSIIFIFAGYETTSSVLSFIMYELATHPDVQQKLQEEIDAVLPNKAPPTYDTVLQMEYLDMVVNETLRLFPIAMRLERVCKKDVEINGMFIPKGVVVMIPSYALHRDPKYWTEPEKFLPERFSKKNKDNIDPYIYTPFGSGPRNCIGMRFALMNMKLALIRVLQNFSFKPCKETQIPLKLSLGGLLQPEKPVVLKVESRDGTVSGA
Chain of Voltage-gated inwardly rectifying potassium channel KCNH2 (Homo sapiens) (Q12809 whole entry, looked up): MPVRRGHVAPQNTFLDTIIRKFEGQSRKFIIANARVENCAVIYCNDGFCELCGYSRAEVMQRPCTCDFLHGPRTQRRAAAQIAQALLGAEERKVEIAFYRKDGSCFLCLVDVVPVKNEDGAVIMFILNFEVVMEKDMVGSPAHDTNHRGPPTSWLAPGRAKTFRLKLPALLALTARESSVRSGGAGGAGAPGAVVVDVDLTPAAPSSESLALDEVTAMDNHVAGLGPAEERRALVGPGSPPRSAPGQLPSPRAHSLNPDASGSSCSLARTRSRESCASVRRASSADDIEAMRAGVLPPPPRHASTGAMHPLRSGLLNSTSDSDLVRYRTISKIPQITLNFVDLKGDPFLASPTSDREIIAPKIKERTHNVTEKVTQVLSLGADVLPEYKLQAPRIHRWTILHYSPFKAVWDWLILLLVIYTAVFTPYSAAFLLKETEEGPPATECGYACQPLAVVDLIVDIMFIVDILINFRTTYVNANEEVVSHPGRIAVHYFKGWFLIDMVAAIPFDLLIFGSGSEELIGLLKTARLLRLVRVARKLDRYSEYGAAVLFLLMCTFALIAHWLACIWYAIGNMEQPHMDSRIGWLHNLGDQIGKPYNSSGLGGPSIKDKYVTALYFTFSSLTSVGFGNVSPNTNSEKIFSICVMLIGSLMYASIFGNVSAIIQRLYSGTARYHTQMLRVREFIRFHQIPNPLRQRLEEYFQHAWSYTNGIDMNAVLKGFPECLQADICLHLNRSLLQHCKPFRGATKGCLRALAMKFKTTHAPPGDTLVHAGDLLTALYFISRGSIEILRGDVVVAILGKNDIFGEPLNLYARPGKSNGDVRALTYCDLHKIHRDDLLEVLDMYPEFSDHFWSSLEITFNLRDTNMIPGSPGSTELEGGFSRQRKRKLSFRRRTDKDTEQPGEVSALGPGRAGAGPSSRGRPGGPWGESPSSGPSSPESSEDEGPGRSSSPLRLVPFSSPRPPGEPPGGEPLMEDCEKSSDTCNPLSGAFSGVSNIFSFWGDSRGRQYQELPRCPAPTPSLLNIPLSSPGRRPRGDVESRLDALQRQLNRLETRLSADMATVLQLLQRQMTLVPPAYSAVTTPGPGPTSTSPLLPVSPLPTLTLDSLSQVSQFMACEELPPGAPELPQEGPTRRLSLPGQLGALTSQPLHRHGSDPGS
Chain of Cytochrome P450 2D6 (Homo sapiens) (P10635 whole entry, looked up): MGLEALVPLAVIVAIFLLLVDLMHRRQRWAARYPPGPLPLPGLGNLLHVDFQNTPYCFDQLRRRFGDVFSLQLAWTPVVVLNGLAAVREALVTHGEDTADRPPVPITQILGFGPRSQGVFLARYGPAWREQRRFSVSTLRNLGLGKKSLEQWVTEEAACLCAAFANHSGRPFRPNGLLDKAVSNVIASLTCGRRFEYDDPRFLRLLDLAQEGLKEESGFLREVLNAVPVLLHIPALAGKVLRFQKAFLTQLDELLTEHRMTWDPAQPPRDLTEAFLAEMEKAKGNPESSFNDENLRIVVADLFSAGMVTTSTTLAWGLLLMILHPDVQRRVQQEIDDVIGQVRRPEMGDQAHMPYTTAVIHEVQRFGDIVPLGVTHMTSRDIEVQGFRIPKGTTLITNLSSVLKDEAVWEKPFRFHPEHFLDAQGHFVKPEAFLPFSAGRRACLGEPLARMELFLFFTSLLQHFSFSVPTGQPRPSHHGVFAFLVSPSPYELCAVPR

As for `NC(=O)N(O)[C@@H]1COc2cc(OCc3ccccc3)ccc21`, the Potency result in [1], in assay [4] and in assay [9] was “inactive” in each case. Moreover, the Potency was 24.3 µM (active) in [2]; 12.2 µM (active) in assay [5]; 10 µM (active) in assay [6]; 7.96 µM (active) in assay [7]; 5.03 µM (active) in assay [8]; 2.52 µM (active) in assay [10]. The compound was called inactive in assay [3].
Regarding `C=C(C)C(=O)OCCOC(=O)CC(C)=O`, the Potency entry in assay [11], in assay [1], in assay [2], in [4], in assay [5] and in assay [6] was “inactive” each time. Moreover, the Potency result in assay [12] and in [9] was “inactive” each time.
As for `CC(=O)CC(c1ccc([N+](=O)[O-])cc1)c1c(O)c2ccccc2oc1=O` (stereo not given), the Potency result in assay [11], in assay [4], in assay [5], in [14], in assay [15] and in assay [8] was “inactive” in each case. The Potency result in [9] and in [10] was “inactive” each time. For the same compound, in assay [13], the max activation was -1.52%. Further, the results for the Potency in assay [6], in assay [12] and in [7] were 38.9 µM (active), 8.71 µM (active) and 2.45 µM (active), respectively.
Take `COc1ccc([C@@H]2Sc3ccccc3NC(=O)[C@@H]2O)cc1`: the Potency result in assay [11], in [1], in assay [2], in assay [4], in assay [5] and in [9] was “inactive” throughout. For the same compound, the figures for the Potency in [12] and in assay [7] were 21.9 µM (active) and 17.4 µM (active), respectively.
On to `NC(=O)N(O)[C@@H]1C=C[C@H](Oc2cccc(Oc3ccc(F)cc3)c2)C1`, for which, in [1], the Potency entry was “inactive”. Moreover, the Potency in assay [2] is 68.6 µM (active); in assay [5] it was 19.3 µM (active); in [6] it was 5.03 µM (active); in assay [12] it was 8.94 µM (active); in assay [7] it was 31.7 µM (active); in [8], 7.96 µM (active). Besides, the Potency in [10] is 0.894 µM (active). Also, the compound was called inactive in assay [3].
Regarding `CO/N=C1\CN(c2nc3c(cc2F)c(=O)c(C(=O)O)cn3C2CC2)CC1CN` (stereo not given), the Potency result in assay [11], in assay [1], in assay [4], in assay [5], in assay [14] and in assay [15] was “inactive” each time. The Potency entry in assay [6], in assay [7], in assay [8] and in assay [10] was “inactive” throughout. Further, the result in assay [3] was inactive. The max activation in assay [13] was -0.199%.
As to `CCc1cccc(N(C)C(N)=Nc2cccc3ccccc23)c1`, the Potency entry in assay [1], in [2] and in assay [4] was “inactive” each time. In assay [3], the outcome was inactive. Further, in assay [13], the max activation is -1.24%.
Take `O=C(O)C(Cc1cc(I)c(O)c(I)c1)c1ccccc1` (stereo not given): the Potency result in assay [11], in [1], in assay [2], in assay [4], in assay [5] and in [14] was “inactive” each time. Besides, the Potency entry in assay [15], in assay [12] and in [9] was “inactive” each time. Moreover, the max activation in assay [13] was -2.03%. Further, the Potency in assay [7] is 9.77 µM (active); in [8], 24.5 µM (active).
As to `CCCCC(=O)O[C@]1(C(=O)CO)[C@@H](C)C[C@H]2[C@@H]3CCC4=CC(=O)C=C[C@]4(C)[C@@]3(F)[C@@H](O)C[C@@]21C`, the Potency result in assay [11], in assay [8] and in assay [9] was “inactive” in each case. Moreover, in assay [3], the result was inactive. Moreover, the Potency was 34.4 µM (active) in assay [5], 35.6 µM (active) in assay [6], 79.6 µM (active) in assay [12] and 35.6 µM (active) in [7].
Take `O=C(O)c1cccnc1C(=O)O`: the Potency entry in [11], in assay [1], in assay [2], in [5], in [6] and in assay [12] was “inactive” in each case. The Potency result in [7], in [8], in assay [9] and in [10] was “inactive” each time. The compound was called inactive in [3].

The values are drawn from PubChem BioAssay (Tox21).
